This is an account of results in PubChem BioAssay AID2514 (National Center for Advancing Translational Sciences (NCATS), 2010).

Molecules are shown by their SMILES. Records with an inconclusive call do not appear. Activity calls are given as the source filed them. Calls come from the whole dose curve; as a rule, active = well fitted activation curve with a large enough effect; inconclusive = small, poorly fitted or top-dose-only effect; inactive = no such curve, though single readings can be large or run the other way.

The nature of the experiment: Confirmation Concentration-Response Assay for Enhancers of SMN2 Splice Variant Expression for Probe SAR. The conditions noted are these: HEK293 SMN2 exon7 splicing luciferase reporter, luminescence. From the text: NIH Chemical Genomics Center [NCGC] NIH Molecular Libraries Probe Production centers Network [MLPCN] MLPCN Grant: R03 MH084179-01 Assay Submitter (PI): Elliot Androphy NCGC Assay Overview: Spinal muscular atrophy (SMA) is caused by insufficient levels of the survival motor neuron protein SMN. The SMN locus on chromosome 5q13 contains two inverted copies of SMN called SMN1 and SMN2 which are 99% identical at the amino acid level. SMN1 is a fully functional protein and SMN2 skips exon 7 90% of the time. Skipping of exon 7 produces non-functional protein product. 10% of the SMN2 protein includes exon 7 and is fully functional. In the SMA disease state, mutations in the SMN1 locus are the cause of the disease state. Because only 10% of SMN2 is of the fully functional form, it is not sufficient to overcome the deficiency produced by the loss of the SMN1 product. A therapy that either increase the amount of SMN2 product made or to increase the inclusion of exon 7 has been proposed for the treatment of SMA. We have designed an assay to identify small molecules that can increase the amount of functional SMN2 product by appending a luciferase reporter gene after the native SMN2 gene, such that inclusion of exon 7 in the expressed product places the luciferase sequence in frame, thus generating functional luciferase enzyme. […]

Regarding `Brc1ccc(-c2csc(N3CCCCC3)n2)cc1`, the Potency is 13.7 µM (active).
